We go through 40 molecules from PubChem BioAssay (NCI).

Compounds without any hit were thinned out: in the full panel of roughly 83,000, 20% have a hit.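 Values shown are percent growth following 48 h exposure of cells in 96-well plates to a single concentration of compound; below 10 was considered active.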 Unmarked numbers belong to inactive results. The source made the active and inactive calls.

The experiment has as its system HT29 colon. The experiment is described as follows: NCI-60 one-dose screen, 48 h (100 = growth as untreated, 0 = no growth, -100 = all killed). Conditions: 10 µM unless noted. The protocol: Growth inhibition of the HT29 human tumor cell line is measured as a screen for anti-cancer activity. Cells are grown in 96 well plates and exposed to the test compound for 48 hours. Compounds are tested at a single concentration, which is 10^-5 M for most compounds. The reported endpoint is percent growth (GI% or GIPRCNT), where numbers from 0 - 100% represent growth inhibition, and numbers from -100% - 0 represent cell death. For example, a value of 40 represents 60% growth inhibition. A value of 0 means no net growth occurred over the course of the experiment. A value of -40 indicates 40% of cells at the beginning of the experiment died by the end of the experiment. A value of -100 means all cells are dead at the end of the experiment.
NCI-60 Human Tumor Cell Lines Screen was performed using the standard one-dose NCI protocol, which is described in more detail at https://dtp.cancer.gov/discovery_development/nci-60/default.htm.
Compounds with GIPRCNT values below 10 were considered active. Activity score was based on GIPRCNT using the following formula: […]
Score is 0 for GIPRCNT values of 100 or above, 50 for GIPRCNT values of 0, and 100 for GIPRCNT values of -100.
As to `COC(=O)c1ccc2c(c1)Oc1ccc(Cl)cc1-c1cc(C)nn1-2`, the growth is 74.3%. In the case of `c1ccc2c(c1)Oc1cccnc1-n1nccc1-2`, the growth was 99.7%. Next, `CC(C)(C)NCC(O)COc1c(Br)c(Br)c(Br)c2c1OC(C)(C)C2` (stereo not given): -72.7% (active); `COC(=O)c1ccc(NC(N)=NCC(C)(C)COc2ccc(C(F)(F)F)cc2)nc1`: 9.44% (active); `O=C(Nc1ccc(-n2cc(-c3ccncc3)c(-c3ccc(O)c(Cl)c3)n2)cc1)Nc1cccc(Cl)c1Cl`: 1.45% (active). As to `O=C(Nc1ccc(-n2ccc3c(NC(=O)c4ccccc4)nccc32)cc1)c1cccc(C(F)(F)F)c1`, the growth is 2.7% (active). For `Cc1cn(-c2cc(C(=O)Nc3cccc(-n4ccc5c(NC(=O)c6ccccc6)nccc54)c3)cc(C(F)(F)F)c2)cn1`, the growth was -41.2% (active). As to `Cc1ccc[n+](CC(=O)c2cccc3ccccc23)c1`, the growth is 102%. In the case of `Nc1ccc(S(=O)(=O)Nc2cc(I)cc(I)c2)cc1`, the growth was 107%.

Regarding `CCN(CC)CCNCC(O)Cc1ccc(OC)cc1` (stereo not given), the growth was 77.4%. On to `CNCCCOc1c(Br)cc(CCNC(=O)/C(Cc2ccc(OC)c(Br)c2)=N/O)cc1Br`, for which the growth was 5.72% (active). Regarding `CC(=O)Cc1cccnc1`, the growth was 106%. Next, `CCCCCCCCCCCCCCCCNc1ccccc1`: 87.1%. With `COc1ccc(/C=C2\CS(=O)(=O)C/C(=C\c3ccc(OC)cc3)C2=O)cc1` the figure was -51.2% (active); with `CCC1S/C(=N\N=C(/C)c2cccs2)N(c2ccccc2)C1=O` (stereo not given), 91%; with `CCc1cccc(C)c1NC(=O)c1sc2nc3c(cc2c1N)CCCCC3`, 8.55% (active). Turning to `CCc1c(C)c2cc(-n3c(-c4ccc(OC)cc4)csc3=N)c(O)c(C)c2oc1=O`, the growth was 5.28% (active). For `Cc1ccc2nc(-c3ccc(-n4on4-c4ccc(/C=C/c5ccc(-n6on6-c6ccc(-c7nc8ccc(C)cc8s7)cc6)cc5S(=O)(=O)O)c(S(=O)(=O)O)c4)cc3)sc2c1`, the growth is 113%. On to `COc1cc(NC(C)CCCN2C(=O)c3ccccc3C2=O)c2ncccc2c1OC` (stereo not given), for which the growth was 101%. In the case of `COc1ccccc1S(=O)(=O)Nc1ccc2c3c(cc(-c4cnn(C5CC5)c4)nc13)C(=O)N2C`, the growth was 44%. As to `COc1ccc(-c2nn(-c3ccc(NC(=O)c4cc(C(F)(F)F)cc(C(F)(F)F)c4)cc3)cc2-c2ccncc2)cc1Cl`, the growth is 53.7%.

Regarding `O=C(Nc1ccc(-n2cc(-c3ccncc3)c(-c3ccc(O)c(Cl)c3)n2)cc1)c1ccc(Cl)c(C(F)(F)F)c1`, the growth is -33.9% (active). As to `Clc1ccc(CN2COc3c(ccc4cccnc34)C2)cc1Cl`, the growth was 30.3%. With `CCCCCCCC(=O)SCC/C=C/[C@@H]1CC(=O)NCc2nc(cs2)C2=N[C@@](C)(CS2)C(=O)N[C@@H](C(C)C)C(=O)N1` the figure was -22.4% (active); with `CCNc1cc(S(=O)(=O)O)ccc1C`, 102%. On to `O=C(NCCNc1nccc(-c2c(-c3cccc(O)c3)nc3sccn23)n1)c1ccccc1`, for which the growth is 65.4%.

For the molecule `O=C(Nc1ccc(-n2cc(-c3ccncc3)c(-c3ccc(O)c(Cl)c3)n2)cc1)c1ccc(Cl)c(Cl)c1`, the growth was -10.4% (active). On to `O=c1c2ccccc2sc2c(N3CCCC3)nc3ccccc3c12`, for which the growth was 92.3%. `c1ccc(CNCCN(CCNCc2ccccn2)Cc2ccc3ccccc3c2)nc1`: the growth was 6.31% (active). For `CCC1S/C(=N\N=C(/C)c2ccco2)N(c2ccccc2)C1=O` (stereo not given), the growth is 86.8%. Consider `CCCCNC(=O)Oc1ccc(/C(=C(/CC)Cc2ccccc2)c2ccc(OCCCN(C)C)cc2)cc1`, for which the growth is 15.4%. Consider `C/C(=N/NC(=O)Cn1c2ccccc2c2ccncc21)c1cccs1`, for which the growth was 89.5%. For `Nc1nccc2c1ccn2-c1ccc(NC(=O)c2ccc(N3CCOCC3)c(C(F)(F)F)c2)cc1`, the growth is -39.7% (active). As for `Nc1nc(Cl)cc(NCc2ccc(CNc3cc(Cl)nc(N)n3)cc2)n1`, the growth was 110%. Consider `COc1ccc(CNc2nc3ccccc3c3c(=O)c4ccccc4sc23)cc1OC`, for which the growth was 73%. With `COC(=O)/C=C/C(=O)c1cc(C)cc(C)c1O`, the growth was 99.7%. Turning to `Nc1ncnc2c1c(C(F)(F)F)cn2[C@@H]1O[C@H](CO)[C@@H](O)[C@H]1O`, the growth is 1.42% (active). With `COc1ccc2c(c1)/C(=C/c1c(-c3cc(OC)c(OC)c(OC)c3Br)nc3sccn13)C(=O)N2`, the growth was 103%. For the molecule `O=c1c2ccccc2[nH]n1Cc1ccc2c(c1)OCO2`, the growth was 104%.

As for `Cc1cc(NCCN(C(C)C)C(C)C)nc(/N=C(\N)Nc2ccc(Cl)c(C(F)(F)F)c2)n1`, the growth is -86.6% (active).
